From PubChem BioAssay AID1626 (SRMLSC, 2009)
Screen size: about 220,000 compounds; about 2,000 (0.91%) were called active. About 2% were inconclusive and are not listed. A selection follows. Results with a measured potency or affinity are listed apart. Values without a mark were called inactive. Rule as the data show it: inconclusive = inhibition above about 80% without an active follow-up result; inactive = below that; test concentration not stated here.

Assay: M. tuberculosis H37Rv growth inhibitors, H37Rv strain (AID 1626);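 also: bacteria incubated seven days before Alamar blue readout; 0% = bacteria only wells and 100% = bacteria with antibiotic wells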
Conditions: active compounds read high, concentration not given here

| Compound | inhibition [%] |
| --- | --- |
| CCCCNC(=O)c1[nH]c(C)c(C(C)=O)c1C | -1.66 |
| O=C(O)c1ccc(N/N=C/c2cc3ccccc3nc2Cl)cc1 | 7.73 |
| CC(=O)NCC(=O)N(C)C(C(=O)Nc1ccc2c(c1)OCCO2)c1ccc(C)cc1 (stereo not given) | 2.18 |
| Cc1ccc(C(NC(=O)/C=C\c2ccc3c(c2)OCO3)C(=O)Nc2ccc3c(c2)OCO3)cc1 (stereo not given) | 61.7 |
| Cc1c(Cl)ccc2c(C(N)=O)cc(-c3ccccn3)nc12 | 3.8 |
| CC(C)n1nc(C(=O)Oc2ccc(Cl)cc2)c2ccccc2c1=O | 9.19 |
| Clc1ccc2c(c1)C(c1ccccc1Cl)=NCc1nnc(Br)n1-2 | -0.77 |
| CN1CCN(Cc2nnc3n2-c2ccc(Cl)cc2C(c2ccccc2)=NC3)CC1 | -4.71 |
| O=C(CN1C(=O)NC2(CCCCC2)C1=O)NC1CCCc2ccccc21 (stereo not given) | -2.8 |
| CN(CC(=O)N1CCN(c2ccc(F)cc2)CC1)S(=O)(=O)c1ccc(F)cc1 | -7.27 |
| CC(=O)c1cccc(NC(=O)Cn2cc3c(n2)CCCC3)c1 | -1.86 |
| CC(=O)Nc1ccc(NC(=O)Cn2cc3c(n2)CCCC3)cc1 | -8.53 |
| CCOc1ccc(NC(=O)Nc2cccnc2)cc1 | 16.1 |
| NC(=O)CSc1ncnc2c1oc1ccccc12 | 7.24 |
| O=C(O)CSc1ncnc2c1oc1ccccc12 | -5.38 |
| COc1ccc(Cc2nnc(NC(=O)c3cccc([N+](=O)[O-])c3)s2)cc1 | 1.81 |
| CCCCNC(=O)c1ccc(Cn2c(=S)[nH]c3c([nH]c4ccc(OC)cc43)c2=O)cc1 | -1.23 |
| O=c1[nH]c(CN2CCOCC2)nc2ccccc12 | -6.66 |
| N#Cc1ccc(COC(=O)c2ccc3c(=O)[nH]c(CN4CCOCC4)nc3c2)cc1 | -4.45 |
| O=C(c1ccc2c(c1)OCO2)C1CCCN(C(=O)c2cnn(Cc3ccccc3)c2)C1 (stereo not given) | 5.07 |
| O=C(O)c1cc2c(s1)-c1ccccc1OC2 | -9.86 |
| Cc1ccccc1NC(=O)c1ccc(-c2ccc(Cl)cc2Cl)o1 | 66.1 |
| CS(=O)(=O)N1CCN(c2ccccc2NC(=O)c2ccc(-c3ccc(Cl)cc3Cl)o2)CC1 | -2.89 |
| Cc1c(NC(=O)c2cc3c(s2)-c2ccccc2OC3)cccc1[N+](=O)[O-] | 1.27 |

| Compound | inhibition [%] |
| --- | --- |
| Cc1cccc(-c2c3c(=O)n(C)c(=O)n(C)c3cn2CCO)c1 | 0.58 |
| CCOC(=O)/C(C#N)=C1/C=C(C)NC(c2ccccc2O)=N1 | -1.53 |
| C=CCNC(=O)COC(=O)CCC(=O)c1cccs1 | -6.43 |
| CCC1=C(OC(=O)N(CC)CC)N2C(=O)OC(=NCc3ccccc3)[C@]2(C)[C@H]2C1=CC[C@H]1C(=O)N(CC(=O)OC)C(=O)[C@H]12 | 6.67 |
| COc1ccccc1-c1nc(C#N)c(N2CCN(c3ccccc3)CC2)o1 | 0.35 |
| O=C(NCCN1CCN(c2cccc(Cl)c2)CC1)c1ccc(CSc2nc3ccncc3[nH]2)cc1 | 12.1 |
| COc1ccc(Cl)cc1N(CC(=O)N/N=C/c1ccc(OC(C)C)cc1)S(=O)(=O)c1ccc(C)c([N+](=O)[O-])c1 | 2.6 |
| CC1CCCC(NC(=O)COC(=O)COc2ccccc2Cl)C1C (stereo not given) | -6.56 |
| CC1CCCC(NC(=O)COC(=O)Cc2ccccc2)C1C (stereo not given) | -10.6 |
| NC(=O)NC(=O)COC(=O)c1sc2ccccc2c1Cl | -8.02 |
| NC(=O)COC(=O)c1sc2ccccc2c1Cl | 59.5 |
| O=C(NCc1ccccc1F)Nc1ccc([N+](=O)[O-])cc1 | -8.88 |
| COC(=O)c1c(NC(=O)CC2SC(N)=NC2=O)sc2c1CCC(C)C2 (stereo not given) | 10.2 |
| COC(=O)c1c(NC(=O)CC2SC(N)=NC2=O)sc2c1CCCC2 (stereo not given) | 0.3 |
| Nc1nc(CN2CCN(c3ccccc3F)CC2)nc(Nc2ccc3c(c2)OCCO3)n1 | 12.1 |
| CCCOc1ccc(-c2nnn(CC(=O)OCC)n2)cc1 | 79.1 |
| CC(C)COc1ccc(-c2nnn(CC(=O)N3CCCC3)n2)cc1 | 2.29 |
| COCCNC(=O)C(c1ccc(C)o1)N(C(=O)Cn1nnc2ccccc21)c1ccccc1 (stereo not given) | 4.15 |
| COc1ccc(N2CCN(C(=O)c3ccc4c(c3)[nH]c(=S)n3c5ccccc5nc43)CC2)cc1 | -4.09 |
| O=C(c1ccc2c(c1)[nH]c(=S)n1c3ccccc3nc21)N1CCN(c2ncccn2)CC1 | -5.02 |
| Cc1csc2nc(CNS(=O)(=O)c3ccc4c(c3)CCCC4)cn12 | -3.26 |
| CC(C)(C)c1ccc(Oc2ccc(NC(=O)C3CC=CCC3C(=O)O)cc2)cc1 (stereo not given) | 3.77 |
| Cc1cnc(C(=O)Nc2ccc(C(C)C)cc2)cn1 | 13.7 |
| Cc1cnc(C(=O)Nc2ccc(F)cc2)cn1 | -5.16 |

| Compound | inhibition [%] |
| --- | --- |
| CCc1ccc(NC(=O)C2CC=CCC2C(=O)O)cc1 (stereo not given) | -2.56 |
| O=S(=O)(NC1CCCCCCC1)c1cccs1 | 2.84 |
| CC/C=C\[C@H](O)[C@H](O)C1=C(C)C(=O)[C@]2(O1)C(=O)N[C@@](OC)(C(=O)c1ccccc1)C2O (stereo not given in full) | -6.03 |
| CCOC(=O)C(/C(C)=N/NC(=O)C1CC1c1ccccc1)C(C)C (stereo not given) | 2.71 |
| CCCCc1nc2sc3c(SCC(=O)NCc4ccco4)ncnc3c2c2c1CCC2 | -4.26 |
| CCCCc1nc2sc3c(=O)n(N)cnc3c2c2c1CCC2 | -0.89 |
| COCCCNC(=O)c1c(NC(=O)C2COc3ccccc3O2)sc2c1CCCC2 (stereo not given) | -1.45 |
| COc1ccc(OC)c(S(=O)(=O)N2Cc3ccccc3CC2C(=O)O)c1 (stereo not given) | -11.6 |
| CC(=O)Nc1ccc(NC(=O)CCCCCN2C(=O)c3ccccc3C2=O)cc1 | 1.79 |
| CCN1/C(=C\C=C2\C(=O)N(C)C(=S)N2C)Sc2ccccc21 | 16 |
| CCN1/C(=C2\SC(=S)N(Cc3ccccc3)C2=O)Sc2ccccc21 | 5.93 |
| CC(=O)Nc1ccc2c(c1)nc1n2CCN(C(C)c2ccccc2)C1 (stereo not given) | 5.76 |
| O=C(c1ccc(F)cc1)N1CCCCC(S(=O)(=O)c2ccccc2)C1=O (stereo not given) | 6.14 |
| N#CCSc1nc2ccccc2c(=O)n1CCCC(=O)NCC1CCCO1 (stereo not given) | -1.98 |
| Cc1ccc(C(=O)OCC(=O)c2ccc[nH]2)s1 | 7.67 |
| O=C(COC(=O)c1ccc[nH]c1=O)c1ccc(Cl)s1 | -0.06 |
| O=C1NC(O)(c2ccccc2)Oc2ccccc21 (stereo not given) | -6.9 |
| Cc1[nH][nH]c(=O)c1C(c1ccc(-c2ccc(Cl)c(Cl)c2)o1)c1c(C)[nH][nH]c1=O | 60.8 |
| Cc1[nH][nH]c(=O)c1C(c1ccc(-c2ccc(F)cc2)o1)c1c(C)[nH][nH]c1=O | 4.51 |
| O=C(CN1CCC(N2CCCCC2)CC1)N1CCOCC1 | 5.06 |
| CCOC(=O)N1CCN(C(c2ccc(C(C)C)cc2)c2sc3nc(C)nn3c2O)CC1 (stereo not given) | 0.52 |
| COc1ccc(Cl)cc1S(=O)(=O)NCc1cccnc1 | -12 |
| O=S(=O)(Nc1ccc(-c2nnc(SCc3ccc(Cl)cc3)o2)cc1)c1ccccc1 | 5.83 |
| Cc1cccc(OCc2nnc(SCc3cc(=O)[nH]c4ccccc34)n2-c2ccccc2)c1 | 4.6 |

| Compound | inhibition [%] |
| --- | --- |
| O=c1cc(CSc2nnc(COc3ccccc3)n2-c2ccccc2)c2ccccc2[nH]1 | 3.7 |
| COc1ccc(-c2cc(C(=O)Nc3cc(OC)c(OC)c(OC)c3)no2)cc1OC | -1.57 |
| COCCNC(=O)c1cc(-c2ccc(OC)c(OC)c2)on1 | 6.55 |
| CCOC(=O)c1ccc(NC(=O)CSc2nc3c(c(=O)n2CC)SC(C)C3)cc1 (stereo not given) | 7.17 |
| CC(=O)OCCNc1cc(SC(C)C)c2nonc2c1[N+](=O)[O-] | 1.55 |
| CCCSc1cc(NCCOC(=O)CCC)c([N+](=O)[O-])c2nonc12 | 56.8 |
| CC(C)CCSc1cc(NCCO)c([N+](=O)[O-])c2nonc12 | -2.23 |
| CCCSc1cc(NCCOC(C)=O)c([N+](=O)[O-])c2nonc12 | 2.64 |
| COC(=O)c1cc2ccsc2n1CC(=O)Nc1cc(C)cc(C)c1 | -0.8 |
| Cc1cc(NCCOCCO)n2ncc(-c3ccc(Cl)cc3)c2n1 | 8.65 |
| Cc1cc(NCCCN2CCOCC2)n2ncc(-c3ccc(Cl)cc3)c2n1 | 4.89 |
| CC(C)(C)c1cc(C(F)(F)F)n2ncc(-c3ccccc3)c2n1 | 3.89 |
| CC(C)Nc1cc(C(C)(C)C)nc2c(-c3ccccc3)cnn12 | -1.54 |
| CCCc1cc(=O)oc2c(C)c(OCC(=O)c3ccc(N4CCCC4)cc3)ccc12 | 15.8 |
| COCCNC(=O)c1onc(CSc2ccc(C(C)C)cc2)c1C(=O)O | -18.6 |
| O=C1C2C3CCC(C3)C2C(=O)N1c1ccc(OS(=O)(=O)c2ccccc2)cc1 (stereo not given) | -1.92 |
| CCOC(=O)c1nn(-c2ccc(Cl)cc2)c2nc(CC)c(C#N)c(=O)n12 | 1.58 |
| CC(C)C(=O)OC/C(O)=C(\C#N)c1nc2ccccc2[nH]1 | -0.61 |
| COCC(=O)OC/C(O)=C(\C#N)c1nc2ccccc2[nH]1 | 43.4 |
| Cc1cc(C)cc(OCC(=O)OC/C(O)=C(\C#N)c2nc3ccccc3[nH]2)c1 | 13 |
| Cc1cccc(C)c1OCC(=O)OC/C(O)=C(\C#N)c1nc2ccccc2[nH]1 | 3.83 |
| N#C/C(=C(/O)COC(=O)CSc1ccc(Cl)cc1)c1nc2ccccc2[nH]1 | 76.2 |
| Cc1cc(Br)ccc1SCC(=O)OC/C(O)=C(\C#N)c1nc2ccccc2[nH]1 | 77.9 |
